Assay results reported in PubChem BioAssay (EPA / NIEHS).
Inconclusive results are not listed. Active and inactive are the calls of the source. Rule for the calls: active = hit-call score of the fitted dose curve at least 0.9, where 1 is the maximum; inconclusive = response in the unintended direction; inactive = score below 0.9.

These compounds were tested on guinea pig Dopamine Transporter (DAT), gene 100714898 (assay: NVS_TR_gDAT: NovaScreen (NVS) Transporter Assay for guinea pig Dopamine Transporter (DAT) (AID 2283369);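 note: active compounds lower bound radioligand signal relative to DMSO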).
Method: NVS_TR_gDAT is a biochemical, single-readout assay that uses extracted gene-proteins from Guinea pig striatal membranes in a tissue-based cell-free assay. Measurements were taken 2 hours after chemical dosing in a 48-well plate.NVS_TR_gDAT is one of one assay component(s) measured or calculated from the NVS_TR_gDAT assay. It is designed to make measurements of radioligand binding, a form of binding reporter, as detected with scintillation counting signals by Filter-based radiodetection technology.Data from the assay component NVS_TR_gDAT was analyzed into 1 assay endpoint. This assay endpoint, NVS_TR_gDAT, was analyzed in the positive analysis fitting direction relative to DMSO as the negative control and baseline of activity. Using a type of binding reporter, loss-of-signal activity can be used to understand changes in the binding as they relate to the gene Slc6a3. Furthermore, this assay endpoint can be referred to as a primary readout, because the performed assay has only produced 1 assay endpoint. To generalize the intended target to other relatable targets, this assay endpoint is annotated to the transporter intended target family, where the subfamily is neurotransmitter transporter.
Binding assays used specific radioligands (tritiated, iodinated) with non-radioactive competitive displacement ligands in agonist or antagonist protocols (as indicated) and various reference compounds and inhibitors to titrate specific binding to receptors and transporters. Most enzyme assays (CYPs, kinases, phosphatases, proteases, HDACs) used recombinant protein and specific substrates (fluorescence mostly, some colorimetric and radioactive) and inhibitors, followed by a biochemical separation of substrate and product. All assays for the biochemical HTS were initially run in duplicate at a single concentration (10 uM for CYP450 assays and 25 uM for all others). Assay-chemical combinations meeting a pre-defined threshold (e.g., 30% inhibition and other criteria defined below) were then run in singleton concentration-response format with maximum concentration of 20 uM for CYPs and 50 uM for all others. Each assay was run with positive and negative controls, and concurrent controls on every plate. The follow-up (secondary) screen tested active chemical-pairs in concentration series, as well as a few additional assays not tested in the primary screen, some selected negative inactives, and several cases re-run in the concentration series for confirmatory purposes.

AC50, active:
C[C@]12CC[C@@H]3c4ccc(O)cc4CC[C@H]3[C@@H]1CC[C@H]2O 0.231 µM, O=c1[nH]sc2ccccc12 40.5 µM, CN(C)c1ccc(C(=C2C=CC(=[N+](C)C)C=C2)c2ccc(N(C)C)cc2)cc1 7.68 µM, O=C1c2ccccc2C(=O)N1CCc1noc(-c2ccc(CN3CCCCCC3)s2)n1 13.9 µM, CCN(CC)C(=O)c1cc(S(=O)(=O)Cc2ccccc2)c(N2CCC(c3ccccc3)CC2)cc1N(CC)CCN(C)C 6.53 µM, Cc1occc1C(=O)Nc1ccc(C(=O)N2CCC(F)(F)/C(=C\C(=O)N3CCC(N4CCCCC4)CC3)c3ccccc32)cc1 7.8 µM, c1ccc(C[n+]2cccc3ccccc32)cc1 10.1 µM, CCCCCc1ccc(N)cc1 25 µM, CCCCCCCCCCCC[N+](C)(C)C 25 µM, CCCOC(=O)c1cc(O)c(O)c(O)c1 25 µM, CCCCOC(=O)c1ccc(O)cc1 25 µM, CCOC(=O)O[C@H](C)OC(=O)c1ccc2c(c1)cc(C(=O)NC1CCN(C(C)C)CC1)n2Cc1cc(-c2ccc(Cl)s2)on1 13.8 µM, CN(C)C(=O)C1(N2CCCCC2)CCN(CC[C@@]2(c3ccc(Cl)c(Cl)c3)CN(C(=O)c3ccccc3)CCO2)CC1 6.54 µM, NCc1cccc(C2CCN(C(=O)c3ccc(C#Cc4ccccc4F)o3)CC2)c1 10 µM, COc1cccc([C@H](O)C2CCN(CCc3ccc(F)cc3)CC2)c1OC 19.9 µM, COc1cc(C(=O)NC2CCN(C)CC2)ccc1Nc1ncc2c(n1)N(C1CCCC1)CC(F)(F)C(=O)N2C 13.8 µM, Cc1cc(F)ccc1-c1cc(N2CC[C@@H](O)[C@H]2CO)ncc1N(C)C(=O)C(C)(C)c1cc(C(F)(F)F)cc(C(F)(F)F)c1 8.3 µM, Oc1ccc2ccccc2c1 21.3 µM, COc1ccc2cc(S(=O)(=O)N[C@H](CC(=O)N[C@H](Cc3ccc(CN4[C@H](C)CCC[C@@H]4C)cc3)C(=O)N(C)C(C)C)c3ccc4c(c3)OCO4)ccc2c1 13.9 µM

outcome, inactive:
Cc1ccc2oc(CN(Cc3ccccc3)C(=O)Nc3c(F)cc(F)cc3F)c(-c3ccc(Cl)cc3)c2c1
